# RBX1-CUL1 inh: human ROC1-CUL1 E3 ligase inhibition. in vitro K48 di-Ub FRET, acceptor:donor ratio, 45 min. actives 0.6% (n = 140,000). inhibition, % at 10 µM. AID 1347404. P62877+Q13616; in the data active means inhibition above about 25%
# * = called active by the depositor. The full list was thinned out, with hits kept by preference.
SMILES,RBX1-CUL1 inh
COc1ccc(CCCC(=O)Nc2cc(C)c(C)cc2Br)cc1,6
Cc1c(C)n2c3c(=O)n(C)c(=O)n(C)c3nc2n1-c1cccc(O)c1,1
COCc1cn(CC2CCN(C(=O)NCc3ccccc3F)CC2)nn1,-8
O=C1c2ccccc2C(=O)N1CCCSc1nnc(-c2ccncc2)n1-c1ccccc1,-11
C(=N\N(c1ccccc1)c1ccccc1)/c1ccco1,1
COc1ccc(C(=O)C2C(=O)C(=O)N(CCCN(C)C)C2c2ccncc2)c(C)c1 (stereo not given),0
OC(CCc1ccccc1)c1ccc2c(c1)CN(Cc1cccc3c1OCO3)CCO2 (stereo not given),-3
C=CCSc1nc2ccccc2n1C(=O)Oc1ccccc1,5
COc1cccc(C(=O)Nc2ccc3oc(-c4ccccc4Br)nc3c2)c1,13
COC(=O)c1ccc(/C=C2\SC(=S)N(CCCCCC(=O)O)C2=O)cc1,81*
CCN(CC)c1ncccc1CNC(=O)Cc1cccs1,6
Cc1cc(C)cc(NS(=O)(=O)c2cc3[nH]c(=O)c(=O)[nH]c3cc2C)c1,-8
O=c1/c(=C\c2ccc(O)cc2)sc2n1C(c1cccs1)C1=C(N=2)c2ccccc2CC1 (stereo not given),10
Cc1cc(/C=C2/C(=O)NC(=S)N(c3ccc(Br)cc3)C2=O)c(C)n1-c1ccccc1,8
CCOC(=O)c1c2c(n(Cc3ccccc3)c1CNC(C)C)C(=O)C(=O)c1ccccc1-2,103*
CC(C)NC(=S)NC(=O)Cc1ccccc1,2
CC1=NC(=O)C(C(=O)/C=C/c2ccc3c(c2)OCO3)=C(C)C1,-7
C=CCSc1nc2ccccc2c(=O)[nH]1,2
COc1cc(/C=C2\SC(=O)N(c3ccc(Cl)cc3)C2=O)cc(Cl)c1O,63*
O=C(NC1CC1)c1ccccc1O,1
CCN(CC1CCN(C2CCN(C)CC2)CC1)C(=O)c1cnc2ccccc2c1,2
Brc1ccc(-c2cn3ccncc3n2)cc1,29*
CCCCOc1cccc(C(=O)Nc2ccc(F)c([N+](=O)[O-])c2)c1,-17
CCc1c2ccccc2nc2ccc(Cl)cc12,5
O=C1c2ccccc2-c2c1c(O)c(O)c(-c1ccccc1)c2-c1ccccc1,102*
SMILES,RBX1-CUL1 inh
CCC(NC(=O)Cn1ncc(N(C)C)cc1=O)c1ccnn1C (stereo not given),1
O=C(CCc1ccncc1)N1CCCC(CCc2cccc(F)c2)C1 (stereo not given),1
O=C(Nc1ccc(Br)c2cccnc12)c1cc(F)c(F)cc1Cl,4
O=C(NC1=NN(c2c(Cl)cc(Cl)cc2Cl)C(=O)/C1=C/c1ccc(O)cc1)c1cccc([N+](=O)[O-])c1,60*
CCOc1ccc(N2C(=O)/C(=C/c3cccn3C)C(=O)NC2=S)cc1,10
Cc1nn(C(=O)c2cccc([N+](=O)[O-])c2)c(C)c1[N+](=O)[O-],4
CCOC(=O)COc1c(I)cc(/C=C2/SC(=Nc3ccc(OC)cc3)NC2=O)cc1OC,7
C=CCN1C(=O)N=C(Cc2ccc(-c3cccc(Br)c3)o2)C1=O,-1
CCOC(=O)c1ccc(NC(=O)CCCCCN2C(=O)/C(=C\c3ccc(Cl)cc3)SC2=S)cc1,-6
Cc1cc(/C=C2\C(=O)NC(=S)N(C)C2=O)c(C)n1-c1ccc(C(=O)O)cc1,3
O=C(C1=C(Cc2ccc(F)cc2)C(=O)c2ccccc2C1=O)c1ccccc1,5
CN1C(=O)C2C(=NC(=O)CC2c2ccccc2C(F)(F)F)N(C)C1=O (stereo not given),-3
O=C(c1ccccc1)N1C2C=CC(C2)N1C(=O)c1ccccc1,7
NC(=O)N=Nc1c(O)[nH]c2ccc(Br)cc12,10
COC(=O)c1cc2ccccc2cc1OC,5
Cc1ccc(C(=O)C2C(=O)C(=O)N(CC3CCCO3)C2c2cccc(Br)c2)o1 (stereo not given),9
Cc1cccc(NC(=O)CN2C(=O)S/C(=C\c3cccn3-c3cccc(C(=O)O)c3)C2=O)c1,10
CCn1ncc(NC(=O)c2ccc(C3CCCN3Cc3nc[nH]c3C)s2)n1 (stereo not given),6
O=C(CN1C(=O)S/C(=C\c2cccn2-c2cccc(C(=O)O)c2)C1=O)Nc1ccc(Cl)cc1,49*
CCc1ccc(CN(CCOC)CC2CCCN(C3Cc4ccccc4C3)C2)o1 (stereo not given),-4
C=CCOc1ccccc1NC(=O)Nc1ccccc1,2
NCCNc1nc(-c2cccc(Br)c2)nnc1-c1ccccc1,54*
N#Cc1ccccc1CN1C(=O)S/C(=C\c2ccc(-c3ccc(C(=O)O)c(Cl)c3)o2)C1=O,0
CCN1CCN(C(=O)C2CC(=O)N(c3ccc(OC)cc3OC)C2)CC1 (stereo not given),-5
O=C1/C(=C/c2ccco2)SC(=S)N1c1ccccc1Br,-4
SMILES,RBX1-CUL1 inh
O=C1C=CC(Br)=CC(C(=O)/C=C/c2ccc(F)cc2)C1=O (stereo not given),11
C=CCn1c(SCC(=O)Nc2ccc(Oc3ccccc3)cc2)nnc1-c1ccccc1Br,1
COc1ccc(NC(=O)CN2C(=O)S/C(=C/c3cccn3-c3ccc(C)c(C)c3)C2=O)cc1,-2
Cc1cccc(OCCOc2c(Cl)cc(Cl)cc2/C=C2\C(=O)NN(c3ccccc3)C2=O)c1,98*
Cc1cc(/C=C2\C(=O)NC(=O)N(c3ccc(Cl)c(Cl)c3)C2=O)c(C)n1-c1cccnc1,40*
C/C(=N\NC(=O)c1ccco1)c1cc(Cl)ccc1Cl,6
CCOc1ccc(-c2ccc(OCC)nc2)cn1,6
CC(=O)CSc1nc2scc(-c3ccc(C)o3)c2c(=O)n1-c1ccccc1,-5
COc1ccc(C2=NN(C(=O)c3cccc(Cl)c3)C(O)(C(F)(F)F)C2)cc1 (stereo not given),-5
CC(=O)NC1=NC(=O)/C(=C/c2sccc2C)S1,2
CCN(CC)c1ccc(/C=C2\C(=O)NC(=O)N(c3ccc(Br)c(C)c3)C2=O)cc1,-40
Cc1ccccc1NC(=O)C1C2c3ccccc3OC1(C)N=c1s/c(=C/c3cnn(C)c3C)c(=O)n12 (stereo not given),-4
CC(C)(C)c1ccc(S(=O)(=O)Nc2ccc(Cl)cc2Cl)cc1,-2
O=C1C2C(c3ccccc3)OC3(C(=O)c4ccccc4C3=O)C2C(=O)N1c1ccc(F)cc1 (stereo not given),-4
CCOC(=O)c1sc(SC)c(C#N)c1O,-2
CCOC(=O)C1=C(C)N=c2s/c(=C\c3ccc(O)cc3)c(=O)n2C1c1ccc(F)cc1 (stereo not given),7
Cc1cc(/C=C2\C(=O)NC(=S)N(C)C2=O)c(C)n1-c1ccccc1F,2
Cc1ccc(NC(=O)CSc2nc(-c3ccccc3)cs2)cc1Cl,4
COc1ccc(N2C(=O)/C(=C\c3ccc(O)c(Br)c3)SC2=S)cc1,42*
Fc1c(F)c(F)c2nc3c(cc2c1F)c(-c1ccccc1)nn3-c1ccccc1,3
O=C(COc1ccc(Br)cc1/C=C1/C(=O)ON=C1c1ccccc1)Nc1ccccc1,43*
CCC(CC)CN1CCN(CC(C)C)C(CCO)C1 (stereo not given),-13
CCN1C(=O)/C(=C/c2ccoc2)SC1=S,3
Oc1c(Br)cc(C(=C(Cl)Cl)c2cc(Br)c(O)c(Br)c2)cc1Br,66*
O=C1NN(c2ccc(I)cc2)C(=O)/C1=C\c1ccc(-c2ccc(Br)cc2C(=O)O)o1,45*
